# Results published in ChEMBL document CHEMBL1961873, “Compounds: GSK PKIS; Assays: Nanosyn kinase panel” (2012).
# Key:
# [1] = target: Serine/threonine-protein kinase 26 (Homo sapiens) (UniProt Q9P289); settings: at 1 µM;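 note: mean inhibition of MST4 kinase activity, reported from the GSK PKIS inhibitor-set screening panel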
# [2] = target: Serine/threonine-protein kinase PAK 1 (Homo sapiens) (UniProt Q13153); settings: at 0.1 µM
# [3] = target: Serine/threonine-protein kinase PAK 1 (Homo sapiens) (UniProt Q13153); settings: at 1 µM
# [4] = target: Serine/threonine-protein kinase PAK 2 (Homo sapiens) (UniProt Q13177); settings: at 0.1 µM
# Serine/threonine-protein kinase PAK 2 (Homo sapiens), sequence (Q13177 whole entry): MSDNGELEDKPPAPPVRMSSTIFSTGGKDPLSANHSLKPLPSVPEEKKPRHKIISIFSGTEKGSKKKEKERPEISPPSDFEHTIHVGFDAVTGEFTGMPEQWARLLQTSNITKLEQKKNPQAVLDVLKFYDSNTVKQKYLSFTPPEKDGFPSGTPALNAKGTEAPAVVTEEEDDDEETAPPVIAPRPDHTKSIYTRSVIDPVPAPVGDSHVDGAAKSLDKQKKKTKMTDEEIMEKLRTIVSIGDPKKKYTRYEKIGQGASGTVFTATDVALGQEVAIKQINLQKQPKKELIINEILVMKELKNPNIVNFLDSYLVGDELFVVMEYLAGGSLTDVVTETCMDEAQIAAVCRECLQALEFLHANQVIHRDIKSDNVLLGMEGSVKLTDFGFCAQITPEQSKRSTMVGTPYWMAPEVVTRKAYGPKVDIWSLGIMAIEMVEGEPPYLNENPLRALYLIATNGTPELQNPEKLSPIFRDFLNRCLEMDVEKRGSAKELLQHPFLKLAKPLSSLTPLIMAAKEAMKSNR
# [5] = target: Serine/threonine-protein kinase PAK 2 (Homo sapiens) (UniProt Q13177); settings: at 1 µM
# [6] = target: Serine/threonine-protein kinase PAK 3 (Homo sapiens) (UniProt O75914); settings: at 0.1 µM
# Serine/threonine-protein kinase PAK 3 (Homo sapiens), sequence (O75914 whole entry, looked up): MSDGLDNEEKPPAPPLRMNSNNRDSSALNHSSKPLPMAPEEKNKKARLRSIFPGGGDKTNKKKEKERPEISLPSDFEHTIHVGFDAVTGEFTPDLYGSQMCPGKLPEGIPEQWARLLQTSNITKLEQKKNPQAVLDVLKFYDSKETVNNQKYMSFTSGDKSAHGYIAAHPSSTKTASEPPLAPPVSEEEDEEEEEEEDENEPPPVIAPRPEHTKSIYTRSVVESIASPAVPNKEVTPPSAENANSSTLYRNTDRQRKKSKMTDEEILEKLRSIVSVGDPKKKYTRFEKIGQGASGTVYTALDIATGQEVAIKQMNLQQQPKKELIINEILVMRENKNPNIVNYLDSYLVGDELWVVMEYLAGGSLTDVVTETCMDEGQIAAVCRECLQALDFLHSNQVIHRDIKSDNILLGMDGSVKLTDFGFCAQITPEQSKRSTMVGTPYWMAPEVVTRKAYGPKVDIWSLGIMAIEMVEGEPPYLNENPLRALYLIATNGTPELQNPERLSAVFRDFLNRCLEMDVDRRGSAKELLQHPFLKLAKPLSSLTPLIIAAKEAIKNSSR
# [7] = target: Serine/threonine-protein kinase PAK 3 (Homo sapiens) (UniProt O75914); settings: at 1 µM
# [8] = target: Serine/threonine-protein kinase PAK 5 (Homo sapiens) (UniProt Q9P286); settings: at 0.1 µM
# Serine/threonine-protein kinase PAK 5 (Homo sapiens), sequence (Q9P286 whole entry, looked up): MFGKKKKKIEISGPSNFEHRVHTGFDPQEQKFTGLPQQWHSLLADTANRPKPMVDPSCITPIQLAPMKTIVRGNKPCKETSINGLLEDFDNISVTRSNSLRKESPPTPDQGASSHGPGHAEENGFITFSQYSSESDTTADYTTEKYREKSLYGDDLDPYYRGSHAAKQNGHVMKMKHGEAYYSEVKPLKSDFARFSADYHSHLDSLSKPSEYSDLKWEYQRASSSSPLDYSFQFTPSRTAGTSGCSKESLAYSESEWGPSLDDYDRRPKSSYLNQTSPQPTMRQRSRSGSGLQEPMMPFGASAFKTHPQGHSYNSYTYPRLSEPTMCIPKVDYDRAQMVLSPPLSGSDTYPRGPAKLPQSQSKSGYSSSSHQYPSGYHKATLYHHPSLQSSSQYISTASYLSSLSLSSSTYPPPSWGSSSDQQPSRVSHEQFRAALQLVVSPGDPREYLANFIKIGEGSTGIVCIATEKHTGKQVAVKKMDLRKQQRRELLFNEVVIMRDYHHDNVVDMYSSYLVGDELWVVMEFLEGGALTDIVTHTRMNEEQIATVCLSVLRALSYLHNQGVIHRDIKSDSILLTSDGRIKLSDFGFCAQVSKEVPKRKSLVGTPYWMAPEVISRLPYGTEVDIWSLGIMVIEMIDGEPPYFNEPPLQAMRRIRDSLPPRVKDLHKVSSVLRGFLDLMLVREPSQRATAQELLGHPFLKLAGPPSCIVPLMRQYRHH
# [9] = target: Serine/threonine-protein kinase PAK 5 (Homo sapiens) (UniProt Q9P286); settings: at 1 µM
# [10] = target: Serine/threonine-protein kinase PAK 6 (Homo sapiens) (UniProt Q9NQU5); settings: at 0.1 µM;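 note: mean PAK6 inhibition reported from the GSK PKIS screen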
# Serine/threonine-protein kinase PAK 6 (Homo sapiens), sequence (Q9NQU5 whole entry, looked up): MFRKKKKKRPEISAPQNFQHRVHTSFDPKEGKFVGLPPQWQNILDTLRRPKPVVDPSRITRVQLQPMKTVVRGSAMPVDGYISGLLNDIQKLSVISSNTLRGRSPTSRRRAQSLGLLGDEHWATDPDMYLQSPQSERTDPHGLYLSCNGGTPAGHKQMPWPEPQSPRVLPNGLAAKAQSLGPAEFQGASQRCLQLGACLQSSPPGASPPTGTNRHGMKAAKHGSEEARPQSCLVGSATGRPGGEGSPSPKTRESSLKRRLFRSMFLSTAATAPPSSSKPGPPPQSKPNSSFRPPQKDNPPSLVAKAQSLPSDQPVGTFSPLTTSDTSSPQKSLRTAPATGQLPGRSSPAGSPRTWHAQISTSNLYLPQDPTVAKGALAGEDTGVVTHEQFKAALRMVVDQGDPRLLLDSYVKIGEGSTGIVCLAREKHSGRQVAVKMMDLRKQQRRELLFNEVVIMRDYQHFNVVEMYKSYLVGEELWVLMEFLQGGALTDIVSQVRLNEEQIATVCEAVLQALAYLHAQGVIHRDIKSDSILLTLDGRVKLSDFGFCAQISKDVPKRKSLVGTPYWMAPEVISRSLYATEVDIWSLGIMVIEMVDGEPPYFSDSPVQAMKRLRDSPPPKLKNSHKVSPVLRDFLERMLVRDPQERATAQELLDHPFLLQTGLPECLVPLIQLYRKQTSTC
# Serine/threonine-protein kinase PAK 1 (Homo sapiens), sequence (Q13153 whole entry): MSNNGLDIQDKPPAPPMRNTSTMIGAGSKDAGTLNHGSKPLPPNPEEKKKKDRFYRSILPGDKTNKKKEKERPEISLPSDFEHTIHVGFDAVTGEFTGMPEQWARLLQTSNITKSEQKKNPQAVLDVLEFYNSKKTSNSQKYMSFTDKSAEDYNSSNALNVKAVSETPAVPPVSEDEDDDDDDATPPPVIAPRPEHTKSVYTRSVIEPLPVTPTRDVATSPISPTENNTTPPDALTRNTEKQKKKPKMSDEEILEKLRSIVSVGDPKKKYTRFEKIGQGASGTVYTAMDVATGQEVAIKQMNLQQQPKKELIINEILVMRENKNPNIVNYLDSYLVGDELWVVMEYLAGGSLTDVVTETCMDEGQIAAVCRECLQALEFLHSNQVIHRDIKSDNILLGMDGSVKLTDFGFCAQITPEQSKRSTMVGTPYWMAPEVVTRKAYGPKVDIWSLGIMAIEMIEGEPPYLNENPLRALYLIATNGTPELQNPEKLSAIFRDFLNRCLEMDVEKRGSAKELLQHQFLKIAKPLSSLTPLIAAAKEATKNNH
# Serine/threonine-protein kinase 26 (Homo sapiens), sequence (Q9P289 2-416 limits assumed): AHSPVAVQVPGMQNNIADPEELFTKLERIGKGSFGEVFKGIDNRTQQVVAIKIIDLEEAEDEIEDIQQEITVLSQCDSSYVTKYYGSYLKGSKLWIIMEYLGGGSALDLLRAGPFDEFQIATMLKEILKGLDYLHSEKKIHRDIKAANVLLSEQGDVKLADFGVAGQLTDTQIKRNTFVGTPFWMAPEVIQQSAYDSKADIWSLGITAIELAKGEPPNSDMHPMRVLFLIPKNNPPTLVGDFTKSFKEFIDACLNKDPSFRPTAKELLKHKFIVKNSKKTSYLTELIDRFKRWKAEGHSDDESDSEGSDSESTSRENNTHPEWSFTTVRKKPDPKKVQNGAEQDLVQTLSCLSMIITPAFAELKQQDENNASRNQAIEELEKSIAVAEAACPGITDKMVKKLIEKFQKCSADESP
structure (smiles),measurement,setting,value
CNC(=O)c1cc(-c2ccc(F)cc2)cc(-c2ccc(S(=O)(=O)N3CCCC3)cc2)c1N,inhibition,[1],-1.61%
same,inhibition,[2],3.68%
same,inhibition,[3],9.51%
same,inhibition,[4],1.46%
same,inhibition,[5],0.63%
same,inhibition,[6],3.43%
same,inhibition,[7],5.29%
same,inhibition,[8],2.26%
same,inhibition,[9],3.67%
same,inhibition,[10],-9.04%
O=C(O[C@H]1CN[C@H](C#Cc2cc3ncnc(Nc4ccc(Cc5ccccc5)cc4)c3s2)C1)N1CCOCC1,inhibition,[1],-0.68%
same,inhibition,[2],0.1%
same,inhibition,[3],2.79%
same,inhibition,[4],0.85%
same,inhibition,[5],0.99%
same,inhibition,[6],3.06%
same,inhibition,[7],2.95%
same,inhibition,[8],0.53%
same,inhibition,[9],0.17%
same,inhibition,[10],-2.8%
Nc1nc(-c2cccc(Cl)c2)c(-c2ccc3ncccc3n2)s1,inhibition,[1],-1.1%
same,inhibition,[2],6.12%
same,inhibition,[3],6.28%
same,inhibition,[4],2.17%
same,inhibition,[5],1.78%
same,inhibition,[6],3.01%
same,inhibition,[7],6.05%
same,inhibition,[8],1.62%
same,inhibition,[9],-3.64%
same,inhibition,[10],3.19%
Cc1cccc(Nc2ncc(-c3ccccc3)o2)c1,inhibition,[1],1.87%
same,inhibition,[2],-2.05%
same,inhibition,[3],3.35%
same,inhibition,[4],0.94%
same,inhibition,[5],2.06%
same,inhibition,[6],2.83%
same,inhibition,[7],5.76%
same,inhibition,[8],1.42%
same,inhibition,[9],10.2%
same,inhibition,[10],-4.69%
Nc1ncc(-c2cccc(S(N)(=O)=O)c2)c2scc(-c3ccc(F)c(Cl)c3)c12,inhibition,[1],2.44%
same,inhibition,[2],3.95%
same,inhibition,[3],5.65%
same,inhibition,[4],3.24%
same,inhibition,[5],1.78%
same,inhibition,[6],5.21%
same,inhibition,[7],3.51%
same,inhibition,[8],4.11%
same,inhibition,[9],3.74%
same,inhibition,[10],-2.3%
COc1ccc2[nH]c3c4[nH]c5ccc(OC)cc5c4c4c(c3c2c1)C(=O)NC4=O,inhibition,[1],14%
same,inhibition,[2],5.41%
same,inhibition,[3],7.72%
same,inhibition,[4],1.43%
same,inhibition,[5],3.51%
same,inhibition,[6],4%
same,inhibition,[7],5.61%
same,inhibition,[8],5.43%
same,inhibition,[9],4.46%
same,inhibition,[10],4.49%
CN1CCC(n2cnc(-c3ccc(F)cc3)c2-c2ccnc(N)n2)CC1,inhibition,[1],1.62%
same,inhibition,[2],-0.17%
same,inhibition,[3],3.27%
same,inhibition,[4],0.07%
same,inhibition,[5],-0.19%
same,inhibition,[6],0.98%
same,inhibition,[7],1.43%
same,inhibition,[8],-5.17%
same,inhibition,[9],3.69%
same,inhibition,[10],-8.92%
Clc1ccc(-c2nn3ncccc3c2-c2ccnc(Nc3ccccc3)n2)cc1,inhibition,[1],2.44%
same,inhibition,[2],2.29%
same,inhibition,[3],-0.81%
same,inhibition,[4],1.12%
same,inhibition,[5],-0.15%
same,inhibition,[6],0.58%
same,inhibition,[7],0.87%
same,inhibition,[8],7.85%
same,inhibition,[9],-0.84%
same,inhibition,[10],7.89%
COc1ccc(CNC(=O)c2ccc(-c3cc(-c4nnc(C)o4)ccc3C)cc2)cc1,inhibition,[1],4.31%
same,inhibition,[2],5.02%
same,inhibition,[3],5.86%
same,inhibition,[4],0.61%
same,inhibition,[5],0.95%
same,inhibition,[6],1.81%
same,inhibition,[7],3.19%
same,inhibition,[8],8.37%
same,inhibition,[9],8.19%
same,inhibition,[10],5.26%
Fc1ccc(-c2cc(-c3c[nH]nc3-c3ccccn3)ccn2)cc1,inhibition,[1],1.02%
same,inhibition,[2],6.01%
same,inhibition,[3],5.42%
same,inhibition,[4],1.23%
same,inhibition,[5],1.38%
same,inhibition,[6],4.08%
same,inhibition,[7],5.11%
same,inhibition,[8],6.2%
same,inhibition,[9],2.37%
same,inhibition,[10],-1.74%
COc1cc2c(cc1Nc1nc(Nc3ccsc3C(N)=O)c3cc[nH]c3n1)N(C(=O)CN(C)C)CCC2(C)C,inhibition,[1],0.56%
same,inhibition,[2],8.7%
same,inhibition,[3],7.09%
same,inhibition,[4],2.44%
same,inhibition,[5],3.48%
same,inhibition,[6],5.68%
same,inhibition,[7],5.85%
same,inhibition,[8],-2.38%
same,inhibition,[9],-3.07%
same,inhibition,[10],-6.17%
c1ccc(COc2ccc(Nc3ncnc4ccc(-c5ccco5)cc34)cc2)cc1,inhibition,[1],1.35%
same,inhibition,[2],5.7%
same,inhibition,[3],3.88%
same,inhibition,[4],-0.79%
same,inhibition,[5],-0.42%
same,inhibition,[6],0.44%
same,inhibition,[7],1.49%
same,inhibition,[8],-1.27%
same,inhibition,[9],-4.07%
same,inhibition,[10],3.06%
CCNC(=O)O[C@H]1CN[C@H](C#Cc2cc3ncnc(Nc4ccc(OCc5cccc(F)c5)c(Cl)c4)c3s2)C1,inhibition,[1],-0.79%
same,inhibition,[2],1.87%
same,inhibition,[3],8.64%
same,inhibition,[4],1.21%
same,inhibition,[5],1.91%
same,inhibition,[6],3.71%
same,inhibition,[7],3.15%
same,inhibition,[8],5.88%
same,inhibition,[9],2.54%
same,inhibition,[10],8.13%
O=S(=O)(CCNCc1ccc(-c2ccc3ncnc(Nc4ccc(OCc5cccc(F)c5)c(Cl)c4)c3c2)o1)c1ccccc1,inhibition,[1],-0.49%
same,inhibition,[2],10%
same,inhibition,[3],7.19%
same,inhibition,[4],2.7%
same,inhibition,[5],3.71%
same,inhibition,[6],6.62%
same,inhibition,[7],5.75%
same,inhibition,[8],4.32%
same,inhibition,[9],5.17%
same,inhibition,[10],0.2%
Fc1cccc(COc2ccc(Nc3ncnc4sc(-c5ccco5)cc34)cc2Cl)c1,inhibition,[1],3.25%
same,inhibition,[2],5.72%
same,inhibition,[3],4.19%
same,inhibition,[4],1.79%
same,inhibition,[5],1.67%
same,inhibition,[6],5.17%
same,inhibition,[7],3.75%
same,inhibition,[8],2.39%
same,inhibition,[9],4.77%
same,inhibition,[10],1.93%
CC(=O)NCc1cccc(C#Cc2cncnc2Nc2ccc(OCc3cccc(F)c3)c(Cl)c2)c1,inhibition,[1],2.49%
same,inhibition,[2],4.19%
same,inhibition,[3],4.46%
same,inhibition,[4],-0.34%
same,inhibition,[5],-0.13%
same,inhibition,[6],-0.22%
same,inhibition,[7],0.22%
same,inhibition,[8],2.64%
same,inhibition,[9],-5.66%
same,inhibition,[10],3.99%
Nc1nc(-c2ccc(F)cc2)c(-c2ccc3ncccc3n2)s1,inhibition,[1],9.07%
same,inhibition,[2],6.29%
same,inhibition,[3],6.35%
same,inhibition,[4],1.67%
same,inhibition,[5],2.07%
same,inhibition,[6],5.1%
same,inhibition,[7],5.56%
same,inhibition,[8],2.84%
same,inhibition,[9],4.21%
same,inhibition,[10],1.6%
COc1cccc(-c2c[nH]c3c(N/N=C/c4ccncc4)ncnc23)c1,inhibition,[1],20.3%
same,inhibition,[2],2.35%
same,inhibition,[3],1.11%
same,inhibition,[4],0.94%
same,inhibition,[5],0.74%
same,inhibition,[6],1.83%
same,inhibition,[7],2.84%
same,inhibition,[8],0.46%
same,inhibition,[9],0.73%
same,inhibition,[10],5.9%
COc1ccc(-c2oc3ncnc(N)c3c2-c2ccc(NC(=O)Nc3cc(C(F)(F)F)ccc3F)cc2)cc1,inhibition,[1],0.01%
same,inhibition,[2],6.65%
same,inhibition,[3],5.48%
same,inhibition,[4],3.2%
same,inhibition,[5],3.66%
same,inhibition,[6],4.72%
same,inhibition,[7],4.39%
same,inhibition,[8],16.8%
same,inhibition,[9],0.17%
same,inhibition,[10],2.23%
